Activity calls are given as the source filed them. Unless noted, how the calls were made is not given here.

For assay [1], the system named is Wnt5a (protein binding on small-molecule microarray). The assay is described as follows: Wnt5a binders on small-molecule microarray, primary screen, biophysical, 635/667 nm fluorescence (AID 1142).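 Further: fluorescence read at 667 nm with signal to noise per printed feature.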 Particulars: 635 nm fluorescence, higher = more signal.
The nature of assay [2]: cell viability in Huh7 cells, primary screen, cytotoxicity control for HCV replication inhibitor project, CellTiter-Glo luminescence, basal, 48 h (AID 1143).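 Further: Huh7 hepatoma cells carrying a hepatitis C replication reporter with no stimulus; test concentration not given here.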 The following applies: Huh7 HCV replicon, higher = more signal, called active from +8 up or from −8 down. Background: In ATP-based viability assays light output follows the ATP content of the culture.
Assay [3] in a line: P. aeruginosa biofilm formation inhibitors, primary screen, PAO1 strain, BacTiter-Glo luminescence, LB-PBS (AID 1144). The following applies: 12 h, higher = more signal.
Assay [4] can be described thus: CREB reporter modulators without forskolin, primary screen, cell-based, PC12, CRE-LacZ reporter, unstimulated (AID 1145). Particulars: no forskolin, luminescence, 4.5 h, higher = more signal, called active from +8 up or from −8 down.
A short description of assay [5]: CREB reporter modulators under forskolin, primary screen, cell-based, PC12, CRE-LacZ reporter, forskolin-stimulated (AID 1146).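 Further: PC12 cells with 6xCRE LacZ reporter stimulated by forskolin 10 µM; beta-galactosidase reporter signal reflecting CREB driven transcription.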 Particulars: luminescence, 4.5 h, higher = more signal, called active from +8 up or from −8 down.
Assay [6] has as its target Streptavidin (Streptomyces avidinii) (UniProt P22629). The assay is described as follows: streptavidin binders on small-molecule microarray, primary screen, artefact control for SMM compound annotation, biophysical, 635/667 nm fluorescence (AID 1147).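 Further: signal reflects streptavidin binding to arrayed compounds as a control protein.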 Particulars: streptavidin binding, higher = more signal.
Assay [7] is described as follows: small-molecule binders of probe aInhba, primary screen, biochemical, small-molecule microarray, 635/667 nm fluorescence (AID 1148).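 Further: score merges 667nm spot fluorescence with signal-to-noise for antibody binding to printed compounds.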 The following applies: higher = more signal.
Assay [8] concerns the target Torsin-1A (Homo sapiens) (UniProt O14656). The assay is described as follows: torsin A binders from cell lysate, primary screen, small-molecule microarray, wild-type, 635/667 nm (AID 1149). Particulars: COS7 hTOR1A-WT lysate, 635 nm fluorescence, higher = more signal.
The target is the same in assay [9]. The assay is described as follows: small-molecule binders of mutant TOR1A in lysate, primary screen, cell lysate, small-molecule microarray, COS7 lysate, 635/667 nm fluorescence (AID 1150).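 Further: score pools 667 nm emission and signal to noise measuring lysate protein binding.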 Particulars: COS7 hTOR1A mutant lysate, 635 nm fluorescence, higher = more signal.
Assay [10] deals with Sonic hedgehog protein (Shh). The assay is described as follows: small-molecule binders of Shh protein, primary screen, biochemical, small-molecule microarray, 635/667 nm fluorescence (AID 1151).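 Further: Shh protein binding to compounds spotted on small-molecule microarray slides; score combines spot fluorescence intensity with signal-to-noise across triplicate slides.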 Particulars: small-molecule microarray binding, 635 nm fluorescence; higher = more signal.
The nature of assay [11]: E. coli DRC41 culture turbidity changes, primary screen, E. coli filamentation inducer project, strain DRC41, OD650, 48 h (AID 1152).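 Further: E. coli MC1000 strain DRC41 lacking acrAB efflux pump and sulA.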 Particulars: E. coli DRC41 (acrAB sulA), higher = more signal, called active from +8 up or from −8 down.
Assay [12] is described as follows: small-molecule binders of probe aLefty1, primary screen, biochemical, small-molecule microarray, 635/667 nm fluorescence (AID 1153).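 Further: score merges spot fluorescence with signal-to-noise ratio from the scanned slide images.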 The following applies: higher = more signal.
Assay [13] can be described thus: PSAC antagonists in infected red cells, primary screen, cell-based, P. falciparum Indochina, OD700, 1 h (AID 1154). The following applies: P. falciparum Indochina infected RBC osmotic lysis, higher = more signal, called active from +8 up or from −8 down.
The nature of assay [14]: PSAC antagonists in infected red cells, primary screen, cell-based, P. falciparum Indochina, OD700, 2 h (AID 1155).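 Further: lysis reports solute entry through the parasite surface anion channel PSAC; channel blockers reduce lysis of infected cells.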 The following applies: P. falciparum Indochina infected erythrocytes, osmotic lysis OD700; higher = more signal, called active from +8 up or from −8 down.
A short description of assay [15]: osmotic lysis modulators in infected erythrocytes, primary screen, PSAC antagonist project, cell-based, P. falciparum Indochina, OD700, 3 h (AID 1156). Particulars: higher = more signal, called active from +8 up or from −8 down.
Assay [16] is described as follows: PSAC antagonists in infected red cells, primary screen, cell-based, P. falciparum Indochina, OD700, 18 h (AID 1157). The following applies: P. falciparum Indochina infected erythrocytes, osmotic lysis OD700, 18 h; higher = more signal, called active from +8 up or from −8 down.
Assay [17] is described as follows: modulators of S6 phosphorylation in cells, primary screen, cell-based, A549, cytoblot, luminescence, serum-stimulated (AID 1158).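 Further: serum-stimulated A549 lung adenocarcinoma cells; signal is phosphorylated S6 detected by cytoblot immunostaining with HRP secondary.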 The following applies: A549 phospho-S6 cytoblot, 5 h, higher = more signal.
For assay [18], the target named is NADPH oxidase 2 (Homo sapiens) (UniProt P04839). The assay is described as follows: NOX2-dependent H2O2 signal modulators, primary screen, NOX inhibitor project, cell-based, HEK293-NOX2, PMA-stimulated, Amplex Red fluorescence (AID 1159). Further: test concentration not given here. The following applies: 45 min, higher = more signal, called active from +8 up or from −8 down.
In assay [19] the target is NADPH oxidase 4 (Homo sapiens) (UniProt Q9NPH5). The assay is described as follows: NOX4-dependent H2O2 signal modulators, primary screen, NOX inhibitor project, cell-based, HEK293-NOX4, tetracycline-induced, Amplex Red fluorescence (AID 1160). Particulars: 45 min, higher = more signal, called active from +8 up or from −8 down.
For assay [20], the target named is NADPH oxidase 5 (Homo sapiens) (UniProt Q96PH1). The assay is described as follows: NOX5-dependent H2O2 signal modulators, primary screen, NOX inhibitor project, cell-based, HEK293-NOX5, Amplex Red fluorescence (AID 1161). The following applies: HEK293-NOX5, ionomycin, 45 min, higher = more signal.
NADPH oxidase 5 (Homo sapiens), sequence (Q96PH1 whole entry, looked up): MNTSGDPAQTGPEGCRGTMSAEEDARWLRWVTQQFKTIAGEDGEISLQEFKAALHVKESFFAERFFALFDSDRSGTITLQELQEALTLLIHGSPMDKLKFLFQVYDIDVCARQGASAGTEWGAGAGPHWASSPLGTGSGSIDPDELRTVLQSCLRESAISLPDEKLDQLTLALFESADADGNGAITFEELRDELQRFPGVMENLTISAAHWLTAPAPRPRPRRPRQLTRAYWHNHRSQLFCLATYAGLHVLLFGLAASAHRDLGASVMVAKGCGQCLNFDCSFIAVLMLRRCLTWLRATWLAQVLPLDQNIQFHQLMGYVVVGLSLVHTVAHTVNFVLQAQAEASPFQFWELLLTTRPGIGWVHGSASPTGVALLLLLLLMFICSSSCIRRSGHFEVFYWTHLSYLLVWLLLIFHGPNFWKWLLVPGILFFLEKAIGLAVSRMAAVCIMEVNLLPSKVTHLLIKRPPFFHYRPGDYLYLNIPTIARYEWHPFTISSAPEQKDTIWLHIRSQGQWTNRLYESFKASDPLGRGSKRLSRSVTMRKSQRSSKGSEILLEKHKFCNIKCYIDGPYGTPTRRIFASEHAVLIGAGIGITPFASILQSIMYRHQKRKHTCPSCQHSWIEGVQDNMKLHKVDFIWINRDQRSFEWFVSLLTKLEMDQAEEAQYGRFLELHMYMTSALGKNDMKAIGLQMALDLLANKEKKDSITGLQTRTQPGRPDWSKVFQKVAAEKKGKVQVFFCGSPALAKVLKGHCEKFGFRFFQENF

NADPH oxidase 4 (Homo sapiens), sequence (Q9NPH5 whole entry, looked up): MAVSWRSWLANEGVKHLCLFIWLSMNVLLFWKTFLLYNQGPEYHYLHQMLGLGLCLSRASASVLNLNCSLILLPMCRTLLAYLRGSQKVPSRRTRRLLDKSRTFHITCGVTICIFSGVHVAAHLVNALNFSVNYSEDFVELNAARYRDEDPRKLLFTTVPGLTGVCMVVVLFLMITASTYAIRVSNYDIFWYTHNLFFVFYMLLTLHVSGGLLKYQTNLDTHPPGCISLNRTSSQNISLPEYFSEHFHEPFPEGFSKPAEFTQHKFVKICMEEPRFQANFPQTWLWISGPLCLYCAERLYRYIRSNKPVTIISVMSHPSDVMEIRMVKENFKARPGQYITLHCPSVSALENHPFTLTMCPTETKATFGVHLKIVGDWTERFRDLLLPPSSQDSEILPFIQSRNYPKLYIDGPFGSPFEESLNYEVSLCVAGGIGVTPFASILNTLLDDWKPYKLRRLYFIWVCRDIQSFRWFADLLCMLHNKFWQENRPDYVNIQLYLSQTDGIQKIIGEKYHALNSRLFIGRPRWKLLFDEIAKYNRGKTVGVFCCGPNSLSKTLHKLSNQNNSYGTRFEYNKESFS
NADPH oxidase 2 (Homo sapiens), sequence (P04839 whole entry, looked up): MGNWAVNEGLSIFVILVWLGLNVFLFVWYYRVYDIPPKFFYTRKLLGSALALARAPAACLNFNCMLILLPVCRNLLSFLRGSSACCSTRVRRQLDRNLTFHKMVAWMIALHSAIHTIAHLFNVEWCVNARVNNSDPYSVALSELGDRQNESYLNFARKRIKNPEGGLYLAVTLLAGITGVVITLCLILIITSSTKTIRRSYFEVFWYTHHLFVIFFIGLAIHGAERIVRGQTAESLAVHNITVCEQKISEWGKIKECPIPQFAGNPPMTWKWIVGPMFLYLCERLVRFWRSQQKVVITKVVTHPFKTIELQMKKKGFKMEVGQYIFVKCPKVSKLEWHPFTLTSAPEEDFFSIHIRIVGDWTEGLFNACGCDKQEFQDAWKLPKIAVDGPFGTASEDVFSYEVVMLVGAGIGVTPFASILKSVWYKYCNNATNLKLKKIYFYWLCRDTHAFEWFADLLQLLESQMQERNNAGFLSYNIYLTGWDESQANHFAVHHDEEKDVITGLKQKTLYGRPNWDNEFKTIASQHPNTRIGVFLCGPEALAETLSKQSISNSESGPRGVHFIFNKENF
Streptavidin (Streptomyces avidinii), sequence (P22629 whole entry, looked up): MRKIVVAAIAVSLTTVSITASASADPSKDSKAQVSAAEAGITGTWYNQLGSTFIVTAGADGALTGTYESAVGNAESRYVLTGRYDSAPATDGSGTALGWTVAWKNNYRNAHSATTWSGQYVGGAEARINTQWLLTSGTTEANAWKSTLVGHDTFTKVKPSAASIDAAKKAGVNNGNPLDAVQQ
Torsin-1A (Homo sapiens), sequence (O14656 whole entry, looked up): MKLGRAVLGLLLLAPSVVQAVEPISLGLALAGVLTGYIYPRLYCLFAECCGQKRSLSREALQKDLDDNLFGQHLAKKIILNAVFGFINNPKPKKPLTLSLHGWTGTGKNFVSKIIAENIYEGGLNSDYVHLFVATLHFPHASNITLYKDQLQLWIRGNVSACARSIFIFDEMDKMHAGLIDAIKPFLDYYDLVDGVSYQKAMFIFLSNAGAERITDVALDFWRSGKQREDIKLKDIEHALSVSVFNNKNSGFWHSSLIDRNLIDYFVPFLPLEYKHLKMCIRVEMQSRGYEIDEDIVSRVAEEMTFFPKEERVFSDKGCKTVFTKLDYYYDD

Consider `C[C@@]1([C@@H](NS(=O)(=O)c2cccc3cccnc23)c2ccc(-c3ccccc3)cc2)C[C@H]1C1CCCCC1`, for which the composite z-score in [1] is 0.17; in assay [6], 1.15; in [7] it was 0.417; with Torsin-1A (Homo sapiens) [8], -0.293; in the assay with Torsin-1A (Homo sapiens) [9], 0.0327; in assay [10] it was -0.517. In addition, in assay [12], the composite z-score was found to be 1.31. In addition, the z-score was -2.15 (inactive) in [2]; 0.33 (inactive) in [3]; 0.583 (inactive) in assay [4]; -0.152 (inactive) in assay [5]; -2.47 (inactive) in [11]; 0.668 (inactive) in [13]. The z-score in assay [14] was 0.367 (inactive); in assay [15], 1.39 (inactive); in assay [16], 0.691 (inactive); in assay [17] it was -0.79; in [18], 0.168 (inactive); in [19], -0.61 (inactive). The compound further gave a z-score in [20] of -1.99.

Turning to `O=C1OCCC/C=C\[C@H]2OC34C=CCN(Cc5ccccc5)C(=O)[C@H]3N(CCO)C(=O)[C@@H]4C12` (stereo not given in full), the composite z-score in assay [1] was 0.0691; in [6], -1.06; in assay [7] it was 0.225; with Torsin-1A (Homo sapiens) [8] it was 1.3; in the assay with Torsin-1A (Homo sapiens) [9], 0.232; in [10] it was 1.87. In [12], the composite z-score is -0.0536. Moreover, the z-score in [2] is 0.347 (inactive); in assay [3], -1.38 (inactive); in assay [4] it was -0.0899 (inactive); in assay [5], -0.0501 (inactive); in assay [11] it was 2.28 (inactive); in assay [13], 1.65 (inactive). The z-score in assay [14] was 0.803 (inactive); in [15], 1.82 (inactive); in assay [16], 0.671 (inactive); in [17], 0.0012; in [18], 1.7 (inactive); in [19], 0.571 (inactive). In assay [20], this compound yielded a z-score of 1.68.

With `C=CCC(OC(C)=O)[C@@H]1[C@@H](N(Cc2ccc(-c3ccccc3)cc2)C(=O)Cc2ccc(OC)cc2)c2cc(OCCCO)ccc2N1C(=O)Cc1ccc(OC)cc1` (stereo not given in full), the composite z-score in [1] was determined as 0.0361; in [6], 0.222; in assay [7], 0.169; in the assay with Torsin-1A (Homo sapiens) [8], 0.172; in the assay with Torsin-1A (Homo sapiens) [9], 0.212; in [10], 0.363. For the same compound, in [12], the composite z-score stood at 0.299. The z-score in assay [2] is -1.79 (inactive); in assay [3] it was 1.04 (inactive); in assay [4] it was 0.642 (inactive); in [5], 0.482 (inactive); in assay [11] it was -0.92 (inactive); in assay [13] it was 3.76 (inactive). For the same compound, the z-score is -0.313 (inactive) in assay [14]; 0.167 (inactive) in assay [15]; 0.141 (inactive) in assay [16]; 0.518 in [17]; -3.55 (inactive) in assay [18]; 0.194 (inactive) in [19]. In addition, the z-score in assay [20] was -0.0291.

Regarding `COC(=O)c1ccc(OC)c(/C=C\CC(OC(=O)c2ccncc2)c2ccccc2)c1` (stereo not given), the composite z-score is 0.114 in [1]; 1.79 in assay [6]; -0.154 in assay [7]; 0.217 with Torsin-1A (Homo sapiens) [8]; 0.292 with Torsin-1A (Homo sapiens) [9]; 1.14 in [10]. In addition, the composite z-score in [12] is -0.206. The z-score in assay [2] is -3.7 (inactive); in [3] it was -0.526 (inactive); in assay [4], 12.5 (active); in [5], -1.88 (inactive); in assay [11], 2.32 (inactive); in assay [13] it was 20.4 (active). The z-score in assay [14] was 3.1 (inactive); in assay [15], 0.543 (inactive); in assay [16] it was -1.02 (inactive); in [17], 1.93; in [18], -0.552 (inactive); in assay [19], 0.529 (inactive). In assay [20], this compound registered a z-score of -0.408.

Turning to `[N-]=[N+]=NCc1ccccc1[C@H]1OC(c2ccc(OCCCO)cc2)=N[C@@]1(Cc1ccccc1N=[N+]=[N-])C(N)=O`, the composite z-score in [1] amounted to 0.395; in assay [6], 1.23; in assay [7], 0.472; with Torsin-1A (Homo sapiens) [8], 1.55; with Torsin-1A (Homo sapiens) [9] it was 0.949; in assay [10] it was 0.183. In addition, the composite z-score in assay [12] was determined as 0.439. Also, the z-score in assay [2] is -1.38 (inactive); in assay [3] it was -1.13 (inactive); in assay [4], 0.0451 (inactive); in [5], -0.697 (inactive); in assay [11] it was -0.0584 (inactive); in assay [13], 22.9 (active). Moreover, the z-score in [14] was 3.47 (inactive); in assay [15] it was 1.46 (inactive); in [16], 0.79 (inactive); in assay [17] it was 0.362; in assay [18], -4.46 (inactive); in assay [19], -0.74 (inactive). Moreover, the z-score in [20] is -2.11.

For the compound `COC(=O)[C@@]1(Cc2ccc(F)cc2)[C@H]2c3cc(C(=O)N(C)C)n(Cc4cccc5ccccc45)c3C[C@H]2CN1C(=O)c1ccccc1`, the composite z-score is 1.23 in assay [1]; 0.0609 in assay [6]; 0.115 in [7]; 0.639 with Torsin-1A (Homo sapiens) [8]; 1.49 with Torsin-1A (Homo sapiens) [9]; -0.685 in assay [10]. In addition, the composite z-score in [12] was found to be 0.0568. In addition, the z-score is -0.741 (inactive) in assay [2]; 0.529 (inactive) in assay [3]; 0.0075 (inactive) in assay [4]; 0.287 (inactive) in [5]; -1.92 (inactive) in assay [11]; 8.44 (active) in assay [13]. In addition, the z-score is 1.29 (inactive) in assay [14]; 1.07 (inactive) in assay [15]; 1.28 (inactive) in assay [16]; -0.779 in assay [17]; 0.105 (inactive) in [18]; -3.8 (inactive) in [19]. This compound came in with a z-score in assay [20] of 0.592.

On to `CCN1C(=O)C2CC(=O)C3C(CN(S(=O)(=O)c4ccc(C)cc4)C3c3ccc(C)cc3)C2C1=O` (stereo not given), for which the composite z-score in [1] is 0.235; in assay [6] it was 0.851; in [7], -0.0471; with Torsin-1A (Homo sapiens) [8] it was 0.364; with Torsin-1A (Homo sapiens) [9] it was 0.915; in assay [10] it was 0.184. The composite z-score in assay [12] was -0.0967. Also, the z-score in [2] was -1.49 (inactive); in assay [3], 1.03 (inactive); in [4], -0.676 (inactive); in assay [5] it was -0.202 (inactive); in assay [11], 0.344 (inactive); in [13], 1.04 (inactive). Also, the z-score in assay [14] is 0.804 (inactive); in assay [15], 0.135 (inactive); in assay [16] it was 0.609 (inactive); in [17], -0.0511; in assay [18], -0.374 (inactive); in assay [19] it was -0.0929 (inactive). Besides, in [20], the z-score was -0.525.

For the compound `O=C1NC(=O)C2C1C=CC(C(O)C(c1ccccc1)c1ccccc1)N2Nc1ccccn1` (stereo not given), the composite z-score was 0.367 in [1]; -0.0787 in assay [6]; 0.096 in assay [7]; 0.675 with Torsin-1A (Homo sapiens) [8]; 1.06 with Torsin-1A (Homo sapiens) [9]; 0.676 in [10]. In [12], the composite z-score stood at 0.228. Also, the z-score was 0.604 (inactive) in [2]; -0.725 (inactive) in [3]; -0.898 (inactive) in assay [4]; -0.804 (inactive) in [5]; -0.332 (inactive) in [11]; 0.186 (inactive) in assay [13]. Moreover, the z-score in assay [14] is 0.829 (inactive); in assay [15], 0.156 (inactive); in assay [16] it was 0.853 (inactive); in assay [17] it was -0.681; in assay [18] it was 0.738 (inactive); in [19], -2.13 (inactive). The compound further gave a z-score in assay [20] of -1.47.

(Values after PubChem BioAssay.)
